In the library only some 0.76% were active in any assay of this set; here they are far more common.
BH1578 lux ind: inducers of Vibrio cholerae quorum light production without autoinducers; V. cholerae BH1578 lux reporter, luminescence, 6 h; activation, % at 18.7 µM; actives 0.16% (n = 350,000); AID 588436; in the data active means activation mostly above about 9.7%, no sharp cut-off; inconclusive means no clear call, values can overlap the other calls; inactive means mostly below about 3.7%
Mtb betalactam: beta-lactam sensitization of Mtb H37Rv. M. tuberculosis H37Rv growth with meropenem, percent inhibition. inhibition, % at 25 µM. actives 0.27% (n = 330,000). AID 434955; call rule not given here;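 further: growth measured after seven days incubation then overnight dye step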
FadD28 FP inh: M. tuberculosis FadD28 bisubstrate binding inhibition | FadD28 bisubstrate probe binding, fluorescence polarization | inhibition, % at 12.5 µM | actives 0.22% (n = 360,000); in the data active means inhibition above about 8.5%, passing the limit was not always enough; inconclusive means no clear call, values can overlap the other calls
Rv3671c protease: Rv3671c (M. tuberculosis) protease inhibition; P9WHR9; inhibition, % at 5.96 µM; actives 0.048% (n = 320,000); in the data active means inhibition above about 38%;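 further: extracellular domain of Rv3671c used as enzyme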
PrP 5UTR inh: inhibition of PrP 5' UTR reporter expression. inhibition, % (no concentration beside the values). cell-based PrP 5' UTR mRNA reporter, plate reader. actives 0.35% (n = 340,000). AID 488862; in the data active means inhibition above about 52%
Mtb UGM inh: blocks M. tuberculosis UGM enzyme | P9WIQ1 | purified UGM, fluorescence polarization probe displacement | inhibition, % at 10 µM | actives 0.06% (n = 320,000) | AID 504406; in the data active means inhibition above about 10%, passing the limit was not always enough; inconclusive means no clear call, values can overlap the other calls
Target sequence (P9WIQ1 whole entry, looked up): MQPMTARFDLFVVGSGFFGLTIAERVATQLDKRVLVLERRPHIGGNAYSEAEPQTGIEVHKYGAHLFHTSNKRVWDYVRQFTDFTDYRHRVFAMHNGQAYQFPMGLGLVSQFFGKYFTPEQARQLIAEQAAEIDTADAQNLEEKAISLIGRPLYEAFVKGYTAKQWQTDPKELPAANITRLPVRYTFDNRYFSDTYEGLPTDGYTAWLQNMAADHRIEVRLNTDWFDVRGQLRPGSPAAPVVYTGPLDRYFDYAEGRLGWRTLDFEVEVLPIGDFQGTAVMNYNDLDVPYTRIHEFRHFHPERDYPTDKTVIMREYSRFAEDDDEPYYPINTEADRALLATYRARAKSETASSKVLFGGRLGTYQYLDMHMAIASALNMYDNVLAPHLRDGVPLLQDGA
PrP 5UTR single: prion 5' UTR mRNA inhibition, cherry-pick retest; shares compounds with PrP 5UTR inh; cell-based prion protein 5' UTR reporter, plate reader; inhibition, % at 2.5 µM; actives 48% (n = 1,100); AID 504592; in the data active means inhibition above about 54%; inconclusive means no clear call, values can overlap the other calls
Of the large screens only hits and unclear results are named; the others gave an inactive call (follow-up assays come after a bar, where shown).

N#CC1=C(N)Oc2cc(N)ccc2C1c1cccc(Br)c1 (stereo not drawn)	none (no result: Rv3671c protease)
CCCNC(=O)c1ccc2c(=O)c(O)c(-c3cccc(Br)c3)[nH]c2c1	PrP 5UTR inh 56 | PrP 5UTR single inconclusive
CCn1c(N)c(C(=O)NCC2CCCO2)sc1=S (stereo not drawn)	none
CCOc1ccc(NC(=O)c2cc(S(=O)(=O)N3CCOCC3)cn2C)cc1	PrP 5UTR inh 51 | PrP 5UTR single inactive
COc1ccccc1-c1nnc(SCC(=O)Nc2oc(C)c3c(C)n[nH]c(=O)c23)n1C	none
COc1cc(-c2noc(C)c2/C=C/c2cccc([N+](=O)[O-])c2)cc(OC)c1OC	PrP 5UTR inh 58 | PrP 5UTR single 71
CC(C)(O)/C=C/C(=O)[C@](C)(O)C1[C@H](O)C[C@@]2(C)C3CC=C4C(C[C@H](O)[C@@H](O)C4(C)C)[C@]3(C)C(=O)C[C@]12C (stereo partly drawn)	PrP 5UTR inh 65 | PrP 5UTR single 75
CO/C(N)=C(\C#N)N=Cc1ccccc1Cl	none
CCN(CC)S(=O)(=O)c1cc(C(=O)OCC(=O)Nc2c(F)cccc2F)ccc1F	none
O=C(Nc1cccc(S(=O)(=O)N2CCOCC2)c1)c1cnccn1	none
Fc1cccc(NC(=S)N2CCN(c3ccccn3)CC2)c1	none
O=C1/C(=C/c2ccc(O)c(O)c2)SC(=S)N1Nc1ccccc1	none (no result: Mtb betalactam, Rv3671c protease, Mtb UGM inh)
NC1=C(Cl)C(=O)c2ccc(S(N)(=O)=O)cc2C1=O	PrP 5UTR inh 96 (no result: Mtb betalactam, Rv3671c protease, Mtb UGM inh) | PrP 5UTR single 96
CCN(CC)S(=O)(=O)c1ccc(N2CCCC2)c(NC(=O)CN2C(=O)NC3(CCCC3)C2=O)c1	PrP 5UTR inh 77 | PrP 5UTR single inactive
COC1C=CC=C(C)C(=O)NC2=CC(=O)C(N)=C(CC(C)CC(OC)C(O)C(C)C=C(C)C1OC(N)=O)C2=O (stereo not drawn)	PrP 5UTR inh 76 (no result: Mtb betalactam, Rv3671c protease, Mtb UGM inh) | PrP 5UTR single 82
O=C(CCc1ccccc1)c1ccc2c(c1)OCCCO2	none
CCNC(=O)CSc1nnc(-c2cc(-c3ccc(Cl)cc3)nc3ccccc23)o1	none
COc1ccc(C[C@H]2NC[C@H](O)[C@H]2OC(C)=O)cc1	PrP 5UTR inh 92 | PrP 5UTR single 96
CC1OC(OC2C=C3CCC4C(CCC5(C)C(c6ccc(=O)oc6)CCC45O)C3(C)CC2)C(O)C(OC2OC(CO)C(O)C(O)C2O)C1O (stereo not drawn)	PrP 5UTR inh 93 (no result: Mtb betalactam, Rv3671c protease, Mtb UGM inh) | PrP 5UTR single 92
O=C(CCNS(=O)(=O)c1ccc(OC(F)(F)F)cc1)N1CCCC1	none (no result: Mtb betalactam, Rv3671c protease, Mtb UGM inh)
O=C(c1ccccc1)N1CCN(C(=O)c2ccc3c(c2)OCCO3)CC1	PrP 5UTR inh 78 | PrP 5UTR single inactive
COc1ccccc1NC(=O)c1oc2ccccc2c1C	none (no result: Mtb betalactam, Rv3671c protease, PrP 5UTR inh, Mtb UGM inh)
CN(CCc1ccccc1)C(=O)c1cccc(NC(=O)Cc2cccc(NC(=O)C3CCCN(C(=O)C4CC4)C3)c2)c1 (stereo not drawn)	PrP 5UTR inh 53 (no result: Mtb betalactam, Rv3671c protease, Mtb UGM inh) | PrP 5UTR single inactive
CCOc1ccc(S(=O)(=O)NCCC(=O)N2CC(C)OC(C)C2)cc1 (stereo not drawn)	none
CCNC(=S)N/N=C/c1cn(Cc2ccc(F)cc2)c2ccccc12	none
CCCCN1C=CC(=C2C(=O)c3ccccc3C2=O)C=C1	PrP 5UTR inh 87 | PrP 5UTR single 92
CCN(CC)c1ccc(/C=N/N=C(N)N)c(O)c1	PrP 5UTR inh 62 | PrP 5UTR single 90
Cc1nc2ccccc2c(=O)n1/N=C/c1c(O)ccc2oc3c(c12)CCCC3	PrP 5UTR inh 61 | PrP 5UTR single inactive
O=C(NNC(=S)NCc1ccc(Cl)cc1)c1ccc2c(c1)OCO2	none
Cc1ccc(-n2c(=O)[nH]c3ccccc3c2=O)cc1[N+](=O)[O-]	none (no result: BH1578 lux ind, Mtb betalactam, Rv3671c protease, PrP 5UTR inh, Mtb UGM inh)
Cc1cc(C)c(S(=O)(=O)N2CCN(C(=O)CCOc3ccccc3C)CC2)c(C)c1	PrP 5UTR inh 88 | PrP 5UTR single inactive
S=c1[nH]nc(Cc2cccs2)n1-c1ccccc1Cl	none
CCc1nnc(NC(=O)CSc2nnc(Cc3cc(=O)[nH]c(=O)[nH]3)n2-c2ccc(OC)cc2)s1	none
COc1cccc(/C=N/Nc2ccc(C(=O)O)cc2)c1O	PrP 5UTR inh 88 | PrP 5UTR single 90
CC(C)(C)OC(=O)N1CCC(c2c(C(=O)NCC3CCN(C4CCCC4)C3)cnn2-c2ccccc2Cl)CC1 (stereo not drawn)	none
CN(C)CCCNC(=O)c1ccc(Oc2ccccc2)cc1	PrP 5UTR inh 88 | PrP 5UTR single inactive
Cc1ccc(CC(=O)NCCCn2ccnc2)cc1	none (no result: Mtb UGM inh)
C#CCN(CC=C)C(=O)c1ccc2nc(C3CCCCC3)oc2c1	none
COc1ccc(-n2c(Cc3cc(=O)[nH]c(=O)[nH]3)nnc2SCC(=O)Nc2ccccc2)cc1	PrP 5UTR inh 57 | PrP 5UTR single inactive
COc1cc(/C=C2/SC(=Nc3ccc(O)cc3)NC2=O)cc(OC)c1O	none
CCOc1ccc(Nc2nc(N)c3ccccc3n2)cc1	PrP 5UTR inh 56 (no result: Rv3671c protease) | PrP 5UTR single inactive
CN(Cc1ccccc1)C(=O)c1ccc(NC(=O)Cc2ccc(NC(=O)C3CCCN(C(=O)C4CC4)C3)cc2)cc1 (stereo not drawn)	PrP 5UTR inh 86 (no result: Mtb betalactam, Rv3671c protease, Mtb UGM inh) | PrP 5UTR single inactive
Cc1ccc(S(=O)(=O)NCCC(=O)N2CC(C)OC(C)C2)cc1 (stereo not drawn)	PrP 5UTR inh 75 | PrP 5UTR single inactive
O=C(O)CN1C(=O)/C(=C\C(Br)=C\c2ccccc2)SC1=S	none
O=C(Nc1nc2cc3c(cc2s1)OCCO3)C1=COCCO1	PrP 5UTR inh 92 | PrP 5UTR single 86
c1ccc2nc(N3CCCC3)c(N3CCCC3)nc2c1	none
CS(=O)(=O)Nc1ccccc1C(=O)NCC1(N2CCCCC2)CCCCC1	PrP 5UTR inh 67 | PrP 5UTR single inactive
COc1ccccc1Cc1c(-c2ccco2)nc2c(C)cc(Br)cn12	none (no result: BH1578 lux ind, Mtb betalactam, Rv3671c protease, PrP 5UTR inh, Mtb UGM inh)
CCCNC(=O)Cn1nc(C(F)(F)F)cc1C	PrP 5UTR inh 58 | PrP 5UTR single inactive
CCOc1ccc(NC(=O)c2cc(S(=O)(=O)N3CCOCC3)cs2)cc1	none
C/C(=N\NC(=O)c1c(Cl)c(C)nn1C)c1ccc(NC(=O)C2CCC2)cc1	none
O=C(CN1CCCCC1)Nc1cccc(Cl)c1	none
Cc1ccc2c(c1)sc(=NC(=O)c1cccs1)n2C	PrP 5UTR inh 65 | PrP 5UTR single inactive
CCN(C[C@H]1N[C@@](C)(C(=O)OC)[C@H]2C(=O)N(C)C(=O)[C@@H]12)C(=O)c1ccc(C(C)(C)C)cc1	PrP 5UTR inh 58 (no result: Mtb UGM inh) | PrP 5UTR single inactive
CCn1c(O)c(N=N)c2ccccc21	none
COc1cc(/C=C/C(=O)Nc2ccc(S(=O)(=O)Nc3onc(C)c3C)cc2)cc(OC)c1OC	none (no result: Mtb betalactam, Rv3671c protease, Mtb UGM inh)
CC(=O)C[C@H](O)CC(=O)[C@H]1OC(=O)[C@H](C)CCCCc2ccccc21	PrP 5UTR inh 66 | PrP 5UTR single inactive
CCn1c(=N)n(CC(=O)C23CC4CC(CC(C4)C2)C3)c2ccccc21	none
